Laboratory results taken from the supplement of paper PMC11732987, “Enantioselective OTUD7B fragment discovery through chemoproteomics screening and high-throughput optimisation” (Communications Chemistry, 2025).

Experiments:
Assay in all cases: log2 ratio of Biotin-Ahx-Ub-VS probe labelling (fragment/DMSO); higher = less target engagement (more negative = stronger competition), active = hit call of the paper (q ≤ 0.05, log2 ratio ≤ -1)
Settings in all cases: compound concentration: 200 uM; treatment time: 3 h
USP34 = USP34 (UniProt Q70CQ2)
Chain of USP34 (Q70CQ2 whole entry, the tested form may be a part): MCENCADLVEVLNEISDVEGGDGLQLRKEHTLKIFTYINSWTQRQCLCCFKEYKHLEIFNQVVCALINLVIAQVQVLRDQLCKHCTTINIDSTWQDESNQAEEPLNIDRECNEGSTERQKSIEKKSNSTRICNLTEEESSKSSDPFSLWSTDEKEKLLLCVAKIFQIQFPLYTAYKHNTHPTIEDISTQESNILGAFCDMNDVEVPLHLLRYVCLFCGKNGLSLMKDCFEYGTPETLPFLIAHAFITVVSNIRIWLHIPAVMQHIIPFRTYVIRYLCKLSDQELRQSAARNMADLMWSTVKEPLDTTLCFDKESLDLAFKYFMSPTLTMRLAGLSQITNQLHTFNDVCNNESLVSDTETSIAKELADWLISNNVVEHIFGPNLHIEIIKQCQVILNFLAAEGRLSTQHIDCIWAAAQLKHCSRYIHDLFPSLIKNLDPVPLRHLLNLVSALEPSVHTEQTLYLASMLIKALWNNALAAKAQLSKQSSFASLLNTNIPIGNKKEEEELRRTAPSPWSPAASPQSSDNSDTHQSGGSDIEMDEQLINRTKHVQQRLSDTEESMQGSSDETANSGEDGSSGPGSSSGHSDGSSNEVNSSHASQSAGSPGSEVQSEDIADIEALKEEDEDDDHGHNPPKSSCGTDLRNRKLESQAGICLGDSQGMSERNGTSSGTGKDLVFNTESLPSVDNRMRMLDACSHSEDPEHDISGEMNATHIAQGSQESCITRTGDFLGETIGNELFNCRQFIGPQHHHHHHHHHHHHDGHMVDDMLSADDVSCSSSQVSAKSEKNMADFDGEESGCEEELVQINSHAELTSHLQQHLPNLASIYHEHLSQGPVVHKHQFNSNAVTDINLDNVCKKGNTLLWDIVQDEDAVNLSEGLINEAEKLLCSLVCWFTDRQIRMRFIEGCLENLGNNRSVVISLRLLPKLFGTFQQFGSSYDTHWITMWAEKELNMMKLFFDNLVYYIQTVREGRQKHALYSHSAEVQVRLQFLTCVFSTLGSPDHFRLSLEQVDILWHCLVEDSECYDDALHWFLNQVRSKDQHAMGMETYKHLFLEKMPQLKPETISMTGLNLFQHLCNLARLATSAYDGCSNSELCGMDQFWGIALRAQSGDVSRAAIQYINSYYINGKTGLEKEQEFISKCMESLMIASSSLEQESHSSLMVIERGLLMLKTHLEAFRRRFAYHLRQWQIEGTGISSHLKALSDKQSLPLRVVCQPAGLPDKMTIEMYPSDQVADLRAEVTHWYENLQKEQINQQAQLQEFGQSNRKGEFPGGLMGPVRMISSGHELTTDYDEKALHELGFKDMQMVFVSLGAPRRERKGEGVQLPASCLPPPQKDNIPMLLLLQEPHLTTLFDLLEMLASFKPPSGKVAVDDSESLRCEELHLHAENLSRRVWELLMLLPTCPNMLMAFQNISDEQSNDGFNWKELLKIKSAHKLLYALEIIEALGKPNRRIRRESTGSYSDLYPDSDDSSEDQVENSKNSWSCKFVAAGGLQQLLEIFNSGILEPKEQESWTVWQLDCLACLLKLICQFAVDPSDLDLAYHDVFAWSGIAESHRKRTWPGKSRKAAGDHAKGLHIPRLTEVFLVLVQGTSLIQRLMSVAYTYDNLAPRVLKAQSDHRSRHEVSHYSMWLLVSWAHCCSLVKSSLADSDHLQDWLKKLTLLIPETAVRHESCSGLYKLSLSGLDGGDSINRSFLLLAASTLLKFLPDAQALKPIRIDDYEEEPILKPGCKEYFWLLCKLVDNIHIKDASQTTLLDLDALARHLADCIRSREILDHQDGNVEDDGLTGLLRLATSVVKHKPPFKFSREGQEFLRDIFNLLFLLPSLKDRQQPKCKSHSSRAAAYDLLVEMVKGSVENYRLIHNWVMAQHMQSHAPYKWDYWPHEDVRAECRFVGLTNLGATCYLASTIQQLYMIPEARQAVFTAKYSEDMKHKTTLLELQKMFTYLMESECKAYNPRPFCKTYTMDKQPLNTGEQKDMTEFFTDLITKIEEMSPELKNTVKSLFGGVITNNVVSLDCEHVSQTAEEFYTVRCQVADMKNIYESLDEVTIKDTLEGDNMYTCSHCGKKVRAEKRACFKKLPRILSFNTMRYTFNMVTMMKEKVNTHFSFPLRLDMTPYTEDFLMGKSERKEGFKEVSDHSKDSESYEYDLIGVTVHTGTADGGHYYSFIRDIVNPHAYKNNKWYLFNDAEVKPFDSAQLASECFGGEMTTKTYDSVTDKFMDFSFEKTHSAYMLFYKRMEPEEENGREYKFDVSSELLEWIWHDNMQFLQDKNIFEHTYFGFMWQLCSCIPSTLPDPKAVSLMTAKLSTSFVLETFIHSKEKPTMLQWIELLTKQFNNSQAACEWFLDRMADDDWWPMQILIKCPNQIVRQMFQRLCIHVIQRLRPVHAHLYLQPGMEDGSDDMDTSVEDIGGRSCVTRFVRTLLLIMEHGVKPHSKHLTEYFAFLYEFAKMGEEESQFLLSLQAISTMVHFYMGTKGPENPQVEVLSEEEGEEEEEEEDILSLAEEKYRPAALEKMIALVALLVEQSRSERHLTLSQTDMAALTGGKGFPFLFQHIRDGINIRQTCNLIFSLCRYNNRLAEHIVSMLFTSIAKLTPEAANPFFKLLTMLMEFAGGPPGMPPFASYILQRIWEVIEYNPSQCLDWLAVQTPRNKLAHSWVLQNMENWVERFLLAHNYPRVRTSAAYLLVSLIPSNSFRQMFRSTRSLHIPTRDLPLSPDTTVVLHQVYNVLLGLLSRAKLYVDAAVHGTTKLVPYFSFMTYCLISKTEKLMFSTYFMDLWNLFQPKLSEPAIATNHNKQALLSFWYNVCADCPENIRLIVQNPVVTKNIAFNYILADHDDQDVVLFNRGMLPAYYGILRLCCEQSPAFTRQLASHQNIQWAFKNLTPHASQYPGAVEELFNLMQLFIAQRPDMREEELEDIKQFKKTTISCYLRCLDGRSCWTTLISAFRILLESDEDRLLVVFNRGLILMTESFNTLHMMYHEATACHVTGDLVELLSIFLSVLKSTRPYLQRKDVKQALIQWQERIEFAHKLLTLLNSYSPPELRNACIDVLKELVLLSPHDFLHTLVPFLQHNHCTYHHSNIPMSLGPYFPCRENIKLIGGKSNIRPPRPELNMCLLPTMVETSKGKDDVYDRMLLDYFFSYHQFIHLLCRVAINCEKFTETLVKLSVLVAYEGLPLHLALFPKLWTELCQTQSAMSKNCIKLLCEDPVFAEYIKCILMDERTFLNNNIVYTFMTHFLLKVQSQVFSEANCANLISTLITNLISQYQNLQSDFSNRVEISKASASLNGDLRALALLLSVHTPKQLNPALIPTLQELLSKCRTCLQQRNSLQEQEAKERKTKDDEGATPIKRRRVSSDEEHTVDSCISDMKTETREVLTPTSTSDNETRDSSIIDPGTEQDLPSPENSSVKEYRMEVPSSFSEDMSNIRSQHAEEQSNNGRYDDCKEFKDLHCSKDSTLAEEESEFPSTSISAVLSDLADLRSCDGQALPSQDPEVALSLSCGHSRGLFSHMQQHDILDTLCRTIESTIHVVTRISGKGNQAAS
Method in brief: (§1)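 Fragment (200 µM) or vehicle was incubated for 3 h with triplicate HEK293T lysate samples of 495 µg, which were then treated with Biotin-Ahx-Ub-VS at 0.5 µM final for 1 h. Labelled DUBs were enriched on NeutrAvidin, digested with LysC and trypsin, and analysed by diaPASEF LC-MS/MS. Values are average log2 fragment/vehicle ratios from an unpaired t-test on global-median-normalised Spectronaut label-free quantities, using proteins with ≥2 unique peptides.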

USP36 = molecular target: T1, USP36 (UniProt Q9P275)
T1 sequence (whole entry): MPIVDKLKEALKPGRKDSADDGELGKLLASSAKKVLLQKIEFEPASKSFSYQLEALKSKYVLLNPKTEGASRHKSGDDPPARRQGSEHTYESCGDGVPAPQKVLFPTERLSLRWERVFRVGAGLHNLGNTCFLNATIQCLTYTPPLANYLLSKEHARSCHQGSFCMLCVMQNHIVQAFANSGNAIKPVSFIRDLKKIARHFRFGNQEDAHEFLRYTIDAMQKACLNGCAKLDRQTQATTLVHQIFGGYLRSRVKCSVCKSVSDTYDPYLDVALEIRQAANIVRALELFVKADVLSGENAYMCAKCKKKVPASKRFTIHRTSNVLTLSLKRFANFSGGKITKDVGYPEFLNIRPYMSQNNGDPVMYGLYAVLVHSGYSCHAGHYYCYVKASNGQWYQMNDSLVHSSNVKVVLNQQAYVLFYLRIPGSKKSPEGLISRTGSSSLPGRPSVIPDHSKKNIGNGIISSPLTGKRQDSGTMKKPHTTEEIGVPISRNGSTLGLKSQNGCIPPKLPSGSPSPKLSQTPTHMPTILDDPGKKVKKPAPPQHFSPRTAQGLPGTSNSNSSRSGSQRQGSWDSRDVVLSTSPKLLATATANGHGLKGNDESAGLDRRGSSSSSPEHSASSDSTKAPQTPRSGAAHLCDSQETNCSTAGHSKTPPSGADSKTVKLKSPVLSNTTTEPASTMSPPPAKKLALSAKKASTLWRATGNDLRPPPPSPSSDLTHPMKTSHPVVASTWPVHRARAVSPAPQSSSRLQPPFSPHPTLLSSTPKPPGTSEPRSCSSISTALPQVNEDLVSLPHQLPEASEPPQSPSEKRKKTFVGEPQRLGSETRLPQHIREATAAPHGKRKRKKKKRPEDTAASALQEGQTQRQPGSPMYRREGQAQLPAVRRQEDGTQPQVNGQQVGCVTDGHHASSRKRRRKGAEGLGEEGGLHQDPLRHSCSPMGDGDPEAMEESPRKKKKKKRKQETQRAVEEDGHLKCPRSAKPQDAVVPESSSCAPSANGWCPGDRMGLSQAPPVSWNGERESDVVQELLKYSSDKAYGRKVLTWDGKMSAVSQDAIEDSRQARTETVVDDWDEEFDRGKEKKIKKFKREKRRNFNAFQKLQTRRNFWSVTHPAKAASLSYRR
Method in brief: as §1

USP38 = molecular target: T2, USP38 (UniProt Q8NB14)
T2 sequence (whole entry): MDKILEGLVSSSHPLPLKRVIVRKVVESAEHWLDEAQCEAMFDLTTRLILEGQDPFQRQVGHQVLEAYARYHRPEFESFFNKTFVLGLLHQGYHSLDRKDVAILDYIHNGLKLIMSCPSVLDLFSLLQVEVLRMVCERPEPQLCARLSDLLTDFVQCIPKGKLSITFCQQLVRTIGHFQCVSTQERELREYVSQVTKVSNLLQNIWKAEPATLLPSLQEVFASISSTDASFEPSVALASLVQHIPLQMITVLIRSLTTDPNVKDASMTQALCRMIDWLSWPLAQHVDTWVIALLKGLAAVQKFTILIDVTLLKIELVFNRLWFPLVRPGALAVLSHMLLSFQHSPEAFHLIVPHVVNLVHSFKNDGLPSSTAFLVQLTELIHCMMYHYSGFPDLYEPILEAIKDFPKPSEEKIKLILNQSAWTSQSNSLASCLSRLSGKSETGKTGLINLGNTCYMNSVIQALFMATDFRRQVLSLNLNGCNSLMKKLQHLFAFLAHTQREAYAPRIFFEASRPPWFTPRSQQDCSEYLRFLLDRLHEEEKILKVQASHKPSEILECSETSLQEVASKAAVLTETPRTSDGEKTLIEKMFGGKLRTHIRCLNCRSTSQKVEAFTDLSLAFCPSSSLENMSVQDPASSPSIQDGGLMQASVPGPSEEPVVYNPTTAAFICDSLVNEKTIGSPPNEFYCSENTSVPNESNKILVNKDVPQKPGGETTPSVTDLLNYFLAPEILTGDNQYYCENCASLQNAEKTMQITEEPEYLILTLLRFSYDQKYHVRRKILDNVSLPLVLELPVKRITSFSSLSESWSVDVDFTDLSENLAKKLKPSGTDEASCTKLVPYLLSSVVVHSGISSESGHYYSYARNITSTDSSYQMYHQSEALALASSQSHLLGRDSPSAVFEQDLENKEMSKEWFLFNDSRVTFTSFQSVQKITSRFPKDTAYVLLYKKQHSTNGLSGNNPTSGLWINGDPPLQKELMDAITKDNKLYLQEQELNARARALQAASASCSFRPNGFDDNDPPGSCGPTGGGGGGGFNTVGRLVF
Method in brief: as §1

USP39 = molecular target: T3, USP39 (UniProt Q53GS9)
T3 sequence (whole entry): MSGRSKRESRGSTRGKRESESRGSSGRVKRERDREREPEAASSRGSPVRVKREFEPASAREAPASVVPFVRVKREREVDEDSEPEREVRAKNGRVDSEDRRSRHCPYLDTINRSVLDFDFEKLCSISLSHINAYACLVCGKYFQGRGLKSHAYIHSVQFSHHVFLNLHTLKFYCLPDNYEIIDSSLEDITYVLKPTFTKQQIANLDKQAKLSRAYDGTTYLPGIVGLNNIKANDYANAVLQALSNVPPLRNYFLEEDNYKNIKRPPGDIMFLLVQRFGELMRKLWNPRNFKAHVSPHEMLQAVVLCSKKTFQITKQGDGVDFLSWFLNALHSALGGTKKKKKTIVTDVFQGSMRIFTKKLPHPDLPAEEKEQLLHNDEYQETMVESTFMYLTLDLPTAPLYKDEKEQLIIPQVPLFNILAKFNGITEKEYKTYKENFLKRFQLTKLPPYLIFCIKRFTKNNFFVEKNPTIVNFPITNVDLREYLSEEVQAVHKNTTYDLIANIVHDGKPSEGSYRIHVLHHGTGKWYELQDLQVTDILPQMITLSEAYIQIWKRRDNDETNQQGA
Method in brief: as §1

USP4 = molecular target: T4, USP4 (UniProt Q13107)
T4 sequence (whole entry): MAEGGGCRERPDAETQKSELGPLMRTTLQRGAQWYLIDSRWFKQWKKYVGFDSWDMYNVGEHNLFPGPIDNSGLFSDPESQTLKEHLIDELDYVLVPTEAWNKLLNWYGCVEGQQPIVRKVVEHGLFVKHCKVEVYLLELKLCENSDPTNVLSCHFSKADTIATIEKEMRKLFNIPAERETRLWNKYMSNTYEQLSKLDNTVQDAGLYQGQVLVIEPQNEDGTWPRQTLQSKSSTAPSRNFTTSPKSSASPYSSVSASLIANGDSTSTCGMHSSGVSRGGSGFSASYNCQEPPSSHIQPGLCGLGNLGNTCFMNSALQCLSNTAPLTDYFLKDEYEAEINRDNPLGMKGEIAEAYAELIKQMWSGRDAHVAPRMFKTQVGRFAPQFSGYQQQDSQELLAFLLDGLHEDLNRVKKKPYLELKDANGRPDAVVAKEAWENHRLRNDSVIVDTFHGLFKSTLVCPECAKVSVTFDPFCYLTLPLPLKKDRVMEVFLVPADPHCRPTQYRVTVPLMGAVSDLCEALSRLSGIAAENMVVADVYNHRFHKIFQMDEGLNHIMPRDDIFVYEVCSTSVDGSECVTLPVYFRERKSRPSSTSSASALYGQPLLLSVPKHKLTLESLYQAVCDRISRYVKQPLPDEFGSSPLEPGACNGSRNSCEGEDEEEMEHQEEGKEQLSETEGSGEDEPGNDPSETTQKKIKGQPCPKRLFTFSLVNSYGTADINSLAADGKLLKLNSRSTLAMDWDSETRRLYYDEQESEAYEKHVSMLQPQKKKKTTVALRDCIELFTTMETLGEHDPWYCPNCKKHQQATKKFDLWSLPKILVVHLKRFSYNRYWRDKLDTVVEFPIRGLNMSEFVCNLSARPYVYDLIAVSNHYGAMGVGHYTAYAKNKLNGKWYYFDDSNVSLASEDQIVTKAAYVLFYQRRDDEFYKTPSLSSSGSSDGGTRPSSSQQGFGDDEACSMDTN
Method in brief: as §1

Measured: log2 ratio of Biotin-Ahx-Ub-VS probe labelling

O=C(CCl)N1CCC(c2ccn[nH]2)C1 (stereo not given)
inactive: USP34 0.0363 | USP36 -0.353 | USP38 -0.148 | USP39 0.00596 | USP4 -0.113
